HT1080NT lethal: qHTS for induction of synthetic lethality in tumor cells producing 2HG: qHTS for the HT-1080-NT fibrosarcoma cell line; HT-1080-NT fibrosarcoma viability, CellTiter-Glo ATP luminescence, 48 h; Potency, µM (doses to about 46.1 µM), for inactives: at the top dose activity, negative = less viability, usual class: cytotoxic; AID 686970, 2013; hit rate 1.6% among 360,000;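 further: NT is the 2HG producing partner of a matched IDH1 knockdown line; 0% = DMSO-treated cells and -100% = media-only wells without cells; nearly all actives have a fitted effect of over 55% in size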
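Toxicity toward the 2HG-producing NT line was scored as %Activity, normalised to DMSO and no-cell wells, from CellTiter-Glo luminescence after 48 hours' treatment.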
HepG2 viability: qHTS for Inhibitors of TGF-b: Cytotox Counterscreen. Potency, µM (titrated, usually from 46.1 µM), without a hit: at the top dose activity change, negative = cytotoxicity, usual class: cytotoxic. AID 588856, 2011. HepG2 CAGA-GFP viability, ATP luminescence, 18 h. hit rate 0.76% among 410,000
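CellTiter-Glo luminescence gave cytotoxicity after 18 hours at 37 degrees C. The cells were HepG2 CAGA-GFP in 1% FBS DMEM, stimulated with 500 pg/mL TGF-beta after compound addition. %Activity was normalised to no-cell wells (complete cell-killing) and DMSO (no toxicity), and curves were fitted and classified.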
KB-3-1 tox: qHTS assay for MDR1-selective chemotherapeutics: Primary screen using the parental adenocarcinoma cell KB-3-1; hit rate 1.4% among 400,000; Potency, µM (series often up to 46.1 µM), usual class: cytotoxic; KB-3-1 viability, CellTiter-Glo ATP luminescence, 72 h; further: on the % scale 0 is the no-effect control and ±100 the full control effect; nearly all actives have a fitted effect of over 60% in size
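Cytotoxicity measured as CellTiter-Glo luminescence after 72 h at 37 C. Compound titrations were pinned onto drug-naive KB-3-1 parental adenocarcinoma cells grown in DMEM with 10% FBS, and normalized data fitted to concentration-response curves.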
KB-V1 MDR tox: qHTS assay for MDR1-selective chemotherapeutics: Primary screen using the drug-selected MDR subline cells KB-V1; Potency, µM (doses to about 46.1 µM), hits mostly cytotoxic; KB-V1 MDR cells viability, CellTiter-Glo, 72 h; hit rate 3.4% among 400,000; further: on the % scale 0 is the no-effect control and ±100 the full control effect; nearly all actives have a fitted effect of over 60% in size
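qHTS viability screen in drug-selected KB-V1 MDR cells: 72 h compound treatment at 37 degrees C, ATP luminescence end point.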
HT1080 IDH1KD tx: qHTS for induction of synthetic lethality in tumor cells producing 2HG: qHTS for the HT-1080-IDH1KD cell line. HT-1080 IDH1 knockdown viability, ATP luminescence, 48 h. Potency, µM (top dose mostly 46.1 µM), for inactives: at the top dose activity, negative = toxicity, most hits filed as cytotoxic. hit rate 2% among 360,000. AID 686971, 2013;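 further: 0% = DMSO wells and -100% = cell-free medium wells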
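Knockdown cells (IDH1KD HT-1080) received compounds 2 h after plating at 750 cells/well and were kept 48 h at 37 °C in 5% FBS RPMI. A CellTiter-Glo luminescence read gave % activity for curve fitting.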
TGFb SMAD3 inh: qHTS for Inhibitors of TGF-b | HepG2 CAGA-GFP TGF-b/SMAD3 reporter, GFP fluorescence, 18 h; TGF-beta stimulated, 500 pg/mL final | AID 588855, 2011 | hit rate 1.2% among 410,000 | Potency, µM (series often up to 46.1 µM), without a hit: at the top dose activity, negative = inhibition, hits mostly inhibitors; further: on the % scale 0 is the no-effect control and ±100 the full control effect; nearly all actives have a fitted effect of over 65% in size
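Read-out: total well GFP (ex488/em500-530) summed from mean per-cell fluorescence. Cells: HEPG2 CAGA-GFP, 1% FBS DMEM, 18 h at 37 degrees C with 500 pg/mL final TGF-beta. Unstimulated wells served as the full-inhibition control; stimulated DMSO wells = 0%.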
Active calls of the source: *; i = inactive; ? = inconclusive; . = no result given. In the library only some 6.6% were active in any assay of this set; here they are far more common. The call rests on the fitted dose curve; in most records, active means well fitted curve in the direction sought with a large enough effect; inconclusive means small, poorly fitted or top-dose-only effect, or another doubt; inactive means no such curve, though single readings can be large; an effect the other way counts as inactive or inconclusive. Potency means the concentration at half of the fitted maximal effect.

SMILES	HT1080NT lethal	HepG2 viability	KB-3-1 tox	KB-V1 MDR tox	HT1080 IDH1KD tx	TGFb SMAD3 inh
COc1ccc(C(=O)c2ccc(Cl)c([N+](=O)[O-])c2)cc1	?	-27.3%	1.16µM*	?	5.8µM*	?
CCCn1c(C(C)Nc2nc(-c3ccc(OC)cc3)cs2)nc2ccccc21 (stereo not given)	-10.5%	-25.2%	i	i	-12.4%	-8.1%
CCc1ccc(C(O)c2ncc(-c3cccc(C(F)(F)F)c3)[nH]2)cc1 (stereo not given)	23.1µM*	-112.6%	i	?	?	?
COc1ccc2cc(C(=O)C3CCCN(C(=O)c4ccnn4C)C3)ccc2c1 (stereo not given)	0.0%	-34.1%	i	16.4µM*	-6.7%	?
Cc1ccc(CCNC(=O)CCn2nc(-c3ccc(C)cc3)ccc2=O)cc1	.	-13.7%	i	i	.	-12.7%
O=C(COc1ccc(Br)cc1)N1CCN(S(=O)(=O)/C=C/c2ccccc2)CC1	-10.4%	-20.6%	i	?	-17.9%	?
C/C(=N\NC(N)=S)c1ccc(-n2ccnc2)cc1	-1.7%	1.8%	i	i	-0.7%	4.4%
C[C@@]12C(=O)OC(=O)[C@]1(C)C1CCC2O1	1.46µM*	-61.3%	?	5.8µM*	1.46µM*	1.58µM*
CCOC(=O)c1c(S(=O)(=O)N2CCCC(C(=O)NCc3ccccc3OC)C2)c(C)n(C)c1C (stereo not given)	.	3.3%	i	i	.	1.0%
Fc1cc(NC(=S)NCc2ccc(CNC(=S)Nc3ccc(Cl)c(F)c3)cc2)ccc1Cl	-25.6%	2.82µM*	i	i	-22.3%	?
O=c1c2ccccc2nnn1CSc1ccc2ccccc2n1	8.4%	-3.4%	i	23.1µM*	18.0%	-17.3%
CCc1nc2ccc(C(=O)NCc3ccc4c(c3)OCO4)cn2c1N(CCC(C)C)CCN(C)C	20.6µM*	-35.8%	i	?	?	?
O=C1C=C(Nc2cccnc2)c2ccccc2C1=O	23.1µM*	4.47µM*	8.2µM*	?	23.1µM*	3.55µM*
OC(CNCC1COc2ccccc2O1)COCc1cccs1 (stereo not given)	-10.1%	-12.7%	?	20.6µM*	-28.6%	-41.6%
CN1CCN(c2oc(-c3cccs3)nc2S(=O)(=O)c2ccccc2)CC1	0.2%	-14.0%	i	13µM*	-9.8%	-19.6%
CCc1ccc(-c2csc(NC(=O)C3=NN(c4ccccc4)C(=O)CC3)n2)cc1	?	-14.3%	i	i	?	-28.8%
COc1ccccc1Cn1c(=S)[nH]c2cc(C(=O)N3CCCC(C)C3)ccc2c1=O (stereo not given)	-28.1%	-24.2%	20.6µM*	i	?	-24.6%
CN(Cc1ccccc1)C(=O)c1ccc(NC(=O)Cc2cccc([N+](=O)[O-])c2)cc1	-11.0%	-31.4%	i	i	-15.0%	10.5%
CCC1CSC(Nc2ccc(C(=O)/C=C/c3ccc(Oc4ccccc4)cc3)cc2)=N1 (stereo not given)	-0.2%	-64.1%	?	18.4µM*	-14.8%	?
C/C(=N\NC(=O)C(c1ccccc1)c1ccccc1)c1ccccn1	9.2µM*	-12.7%	13µM*	i	5.8µM*	?
COc1ccc(C(C)NC(=O)c2ccc(Br)cc2)cc1OC (stereo not given)	2.4%	8.2%	i	16.4µM*	0.9%	-2.6%
CCOC(=O)N/N=C/c1cn(CCCOc2ccccc2)c2ccccc12	-22.1%	14.5%	i	?	-27.6%	15.3%
NC(=O)CSc1ccc2nnc(-c3ccncc3)n2n1	.	4.4%	i	i	.	1.4%
CCc1nc(C)cn1S(=O)(=O)c1cc(Br)ccc1OC	-2.8%	-2.2%	i	16.4µM*	-4.0%	4.7%
COc1cccc(Cn2nnc(C(=O)Nc3cc(Cl)ccc3OC)c2N)c1	-21.2%	-20.7%	?	i	?	2.6%
SMILES	HT1080NT lethal	HepG2 viability	KB-3-1 tox	KB-V1 MDR tox	HT1080 IDH1KD tx	TGFb SMAD3 inh
Nc1nnnn1/N=C/c1cc(Cl)ccc1O	3.6%	-0.2%	i	?	5.0%	20.1%
CCC(=O)N1CCc2cc(Br)cc(S(=O)(=O)CCC(=O)N3CCN(c4ccccc4OC)CC3)c21	.	-2.4%	i	i	.	38.7%
COc1ccc2sc(N(Cc3cccnc3)C(=O)c3cccs3)nc2c1	.	1.9%	16.4µM*	?	.	-15.2%
Fc1ccc(-n2cc(CNCCc3cccnc3)c(-c3ccccc3Cl)n2)cc1	20.6µM*	-20.1%	?	?	?	?
CCc1ccc(NC(=O)C2CCN(c3nnc(-n4c(C)ccc4C)s3)CC2)cc1	.	-28.0%	.	.	.	.
Cc1ccc(-n2[nH]c(C)c(C=Nc3ccc(Br)cn3)c2=O)cc1	-1.7%	-20.6%	i	i	-14.2%	0.8%
COc1cccc(N2CCN(C(=O)c3cccn3-c3nnc(N4CCCCC4)s3)CC2)c1	.	2.8%	i	i	.	0.0%
NS(=O)(=O)c1ccc(N/N=C/c2cn(-c3ccccc3)nc2-c2cccs2)cc1	23.1µM*	11.2µM*	?	?	20.6µM*	10µM*
O=C(C1CCC1)N1CCc2cc(S(=O)(=O)NCc3ccc(F)cc3)ccc21	.	-4.4%	i	i	.	-0.5%
O=C(N/N=C/c1cc([N+](=O)[O-])ccc1Cl)c1cc(-c2ccccc2)nc2ccccc12	9.9%	-5.2%	i	i	5.7%	4.1%
O=C(O)Cn1nnc(-c2cccs2)n1	2.0%	3.16µM*	i	i	3.4%	-3.2%
COc1ccccc1CNC(=O)c1cc(C2CC2)nc2c1cnn2C(C)C	-10.8%	-23.6%	i	2.91µM*	-6.6%	?
Cc1cc(Sc2nnc(/N=C/N(C)C)s2)c2ccccc2n1	14.6µM*	11.2µM*	?	i	18.4µM*	8.91µM*
COc1ccccc1C(CNC(=O)c1cccc(S(=O)(=O)N2CCCc3ccccc32)c1)N(C)C (stereo not given)	-20.2%	-47.5%	i	5.8µM*	-6.2%	-4.9%

Screens: PubChem, National Center for Advancing Translational Sciences (NCATS)
